Common to all, as to conditions: concentration: 10 µM; 24 h
In assay [1] the test system is HCC1569. The experiment in a line: cell number relative to DMSO (% of DMSO); higher = more cells (less growth inhibition / toxicity). Put shortly: (§1)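 For HCC1569 and TDF cells, compounds at 10 µM were applied for 24 h at 37 °C in triplicate in 384-well plates. Cells were fixed in 3.7% formaldehyde, stained for H1.0 and with DAPI, and imaged at ×10 over six fields per well. The endpoint, H1.0 nuclear intensity or cell number, is shown as percent of the plate control using the median of replicates. Positional effects were smoothed for HCC1569 only.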

Assay [2] has as its system TDF. Described as above. Summed up:
as §1

Assay [3] deals with TDF. In words: H1.0 immunofluorescence intensity relative to DMSO (% of DMSO); higher = stronger H1.0 induction, active = 120 or more. Summed up: as §1
For assay [4], the system named is HCC1569. The experiment in a line: H1.0 immunofluorescence intensity relative to DMSO (% of DMSO); higher = stronger H1.0 induction, active = 140 or more. Summed up:
as §1

Values joined by “and” are separate entries in the source; they are usually repeats but may differ in a detail not shown here. Equal values may be shown once.
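Wherever H1.0 immunofluorescence intensity relative to DMSO is given: TDF is a line of transformed human dermal fibroblasts of mesenchymal origin.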
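Wherever cell number relative to DMSO is given: TDF denotes transformed human dermal fibroblasts of mesenchymal origin.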

As for `Cc1ccc(S(=O)(=O)C=CC#N)cc1`, the cell number is 68.3 and 78.4 in the assay on HCC1569 [1]; 103 and 100 in the assay on TDF [2]. The H1.0 immunofluorescence intensity was 98.9 (inactive) and 92.5 (inactive) with TDF [3]; 191 (active) and 104 (inactive) in the assay with HCC1569 [4].
In the case of `C[C@@H](Oc1cc(-c2cnn(C3CCNCC3)c2)cnc1N)c1c(Cl)ccc(F)c1Cl`, the cell number with HCC1569 [1] amounted to 59.6; with TDF [2] it was 36.3. Further, the H1.0 immunofluorescence intensity was 161 (active) with TDF [3] and 136 (inactive) in the assay with HCC1569 [4].
The like results for `Cc1cnc(-c2cc(N3CCN(C(=O)CCS(C)(=O)=O)CC3)ncc2Cl)c(C)c1.Cl` were, in that order, 103, 103, 83.9 (inactive) and 104 (inactive).
As for `O=c1cc(-c2ccc(O)cc2)oc2cc(OC3OC(CO)C(O)C(O)C3O)cc(O)c12` (stereo not drawn) [Apigenin-7-glucoside], the cell number in the assay with HCC1569 [1] came out at 98.2; in the assay with TDF [2], 99.3. Moreover, the H1.0 immunofluorescence intensity in the assay on TDF [3] is 93.7 (inactive); with HCC1569 [4] it was 91 (inactive).
The like results for `COC1C=COC2(C)Oc3c(C)c(O)c4c(O)c(cc(O)c4c3C2=O)NC(=O)C(C)=CC=CC(C)C(O)C(C)C(O)C(C)C(OC(C)=O)C1C` (stereo not drawn) were, in that order, 103, 105, 97.7 (inactive) and 103 (inactive).
Regarding `Cc1ccc(-c2nn(C(C)(C)C)c3ncnc(N)c23)cc1`, the cell number in the assay on HCC1569 [1] was 69.8; in the assay with TDF [2], 109. In addition, the H1.0 immunofluorescence intensity with TDF [3] is 94.8 (inactive); with HCC1569 [4] it was 188 (active).
The like results for `COc1cc(O)c2c(c1)oc(=O)c1c3cc(O)c(O)cc3oc21` [Wedelolactone] were, in that order, 91.7, 74.8, 101 (inactive) and 91.6 (inactive).
The like results for `OCCN1CCN(CCCN2c3ccccc3Sc3ccc(Cl)cc32)CC1` [Perphenazine] were, in that order, 88, 90.8, 116 (inactive) and 140 (inactive).
In the case of `CC(=O)OCC[N+](C)(C)C` [Acetylcholine], the cell number stood at 106 with HCC1569 [1] and 103 in the assay with TDF [2]. Besides, the H1.0 immunofluorescence intensity with TDF [3] and in the assay on HCC1569 [4] was 100 (inactive) each time.
With `CCCCCCCCCCCCCC=CC(O)C(CO)N(C)C` (stereo not drawn) [N,N-Dimethylsphingosine], the cell number in the assay with HCC1569 [1] is 110; in the assay with TDF [2] it was 90.2. Moreover, the H1.0 immunofluorescence intensity in the assay with TDF [3] and with HCC1569 [4] was 101 (inactive) throughout.
For `COc1cc2ncnc(N3CCN(C(=O)Nc4ccc(Oc5ccccc5)cc4)CC3)c2cc1OC` [PDGF Receptor Tyrosine Kinase Inhibitor III], the cell number in the assay on HCC1569 [1] was 72.2; with TDF [2] it was 62.2. Besides, the results for the H1.0 immunofluorescence intensity in the assay on TDF [3] and in the assay with HCC1569 [4] were 102 (inactive) and 215 (active), respectively.
With `Br.Br.N=C(N)SCCc1cnc[nH]1` [Imetit dihydrobromide], the cell number in the assay on HCC1569 [1] and in the assay on TDF [2] was 103 in each case. Also, the H1.0 immunofluorescence intensity was 94.8 (inactive) in the assay with TDF [3] and 80.5 (inactive) in the assay with HCC1569 [4].
Turning to `CCN(CC)CCNC(=O)c1cc(S(C)(=O)=O)ccc1OC.Cl` [Tiapride hydrochloride], the cell number worked out at 111 in the assay with HCC1569 [1] and 107 in the assay on TDF [2]. Moreover, the H1.0 immunofluorescence intensity in the assay on TDF [3] is 96.7 (inactive); in the assay with HCC1569 [4], 99.3 (inactive).
In the same order, the values of `Cn1c(=O)c(-c2c(Cl)cccc2Cl)cc2cnc(Nc3cccc(C(=O)O)c3)nc21` are 69.7, 111, 95.7 (inactive) and 156 (active).
In the same order, the values of `CC(C)(C)NCC(O)c1cc(O)cc(O)c1.CC(C)(C)NCC(O)c1cc(O)cc(O)c1.O=S(=O)(O)O` (stereo not drawn) [Terbutaline hemisulfate] are 106, 105, 92.8 (inactive) and 97 (inactive).
In the same order, the values of `CNCC(O)c1ccc(O)c(O)c1.O=C(O)C(O)C(O)C(=O)O` [L-(+)-Epinephrine tartrate] are 104, 97, 93.2 (inactive) and 106 (inactive).
Consider `CCCCCCCCCC(=O)NC(CN1CCOCC1)C(O)c1ccccc1` (racemic), for which the figures for the cell number in the assay on HCC1569 [1] and in the assay with TDF [2] were 99.8 and 93.9, respectively. Further, the H1.0 immunofluorescence intensity was 96.7 (inactive) with TDF [3] and 106 (inactive) with HCC1569 [4].
For `Cn1cnc2c(NCc3ccccc3)nc(NCCO)nc21`, the cell number is 94.5 in the assay with HCC1569 [1] and 107 in the assay on TDF [2]. Moreover, the H1.0 immunofluorescence intensity was 103 (inactive) in the assay with TDF [3] and 107 (inactive) with HCC1569 [4].
The like results for `CC1(C)CCCC(C)(C2CCC3(C)C2C(O)CC2C4(C)CCC(O)C(C)(C)C4CCC23C)O1` (stereo not drawn) [Panaxadiol] were, in that order, 105, 103, 91.8 (inactive) and 93.6 (inactive).
The like results for `CCC=CCC(O)C=CC=CCC=CCC=CCCCC(=O)O` (stereo not drawn) were, in that order, 105, 102, 98.8 (inactive) and 94.3 (inactive).
The like results for `CCCn1c(=O)[nH]c(=O)c2[nH]cnc21` [3-n-Propylxanthine] were, in that order, 104, 105, 92.3 (inactive) and 101 (inactive).
For `Nc1ccn(C2CCC(CO)O2)c(=O)n1` (stereo not drawn) [2',3'-dideoxycytidine], the cell number in the assay on HCC1569 [1] worked out at 99.7; in the assay with TDF [2] it was 102. Also, the H1.0 immunofluorescence intensity in the assay with TDF [3] is 89.2 (inactive); in the assay with HCC1569 [4], 87.7 (inactive).
For the compound `COc1ccc(CC2c3cc(OC)c(OC)cc3CC[N+]2(C)C)cc1OC.[I-]` (stereo not drawn) [Laudanosine methiodide], the cell number with HCC1569 [1] is 101; in the assay on TDF [2], 112. Also, the H1.0 immunofluorescence intensity was 91.3 (inactive) in the assay with TDF [3] and 93.6 (inactive) in the assay with HCC1569 [4].
The like results for `CC1=C(C(=O)O)N2C(=O)C(NC(=O)C(N)C3=CCC=CC3)C2SC1` (stereo not drawn) [Cephadrine] were, in that order, 100, 101, 96.3 (inactive) and 88 (inactive).
The like results for `O=P(O)(O)C(O)(Cc1cccnc1)P(=O)(O)O` [Risedronic acid] were, in that order, 110, 103, 100 (inactive) and 99.9 (inactive).
Consider `CCOc1ccccc1OCCNC(C)Cc1ccc(OC)c(S(N)(=O)=O)c1` (stereo not drawn) [Tamsulosin], for which the cell number in the assay on HCC1569 [1] was determined as 98.8; in the assay with TDF [2], 96.7. Further, the H1.0 immunofluorescence intensity with TDF [3] is 97.8 (inactive); in the assay with HCC1569 [4], 95.4 (inactive).
For the compound `Cl.O=C(c1ccc(OCCN2CCCCC2)cc1)c1c(-c2ccc(O)cc2)sc2cc(O)ccc12` [Raloxifene hydrochloride], the cell number in the assay with HCC1569 [1] was 90.1; in the assay on TDF [2], 100. Also, the H1.0 immunofluorescence intensity with TDF [3] is 109 (inactive); with HCC1569 [4], 121 (inactive).

Values taken from the supplement of paper PMC7156485.
